Results on 14 molecules are retold here after PubChem BioAssay (EPA / NIEHS).

Each structure is given as a SMILES string. Where “and” joins values, the source holds several entries; their conditions need not be identical. Equal values may be shown once. Inconclusive results are not listed. A structure can be active in one record and inactive in another. Calls of active or inactive are those of the source. The calls were made as follows: active = hit-call score of the fitted dose curve at least 0.9, where 1 is the maximum; inconclusive = response in the unintended direction; inactive = score below 0.9.

Test [1] has as its target human Protein Tyrosine Phosphatase Receptor Type F (PTPRF), PTPRF (gene 5792) (UniProt P10586). Nature of the test: NVS_ENZ_hPTPRF: NovaScreen (NVS) Enzymatic Assay for human Protein Tyrosine Phosphatase Receptor Type F (PTPRF) (AID 2283213). The procedure, abridged: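 Cell-free fluorescence enzyme assay with recombinant protein and substrate; product separated by electrophoretic mobility shift. Read 1 h after dosing, single 25 uM duplicate screen, then concentration-response up to 50 uM; loss of signal vs DMSO.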

Test [2] deals with rabbit Imidazoline 2 Central (I2C), CKB (gene 100009085) (UniProt P00567). Nature of the test: NVS_ENZ_rabI2C: NovaScreen (NVS) Enzymatic Assay for rabbit Imidazoline 2 Central (I2C) (AID 2283228). The procedure, abridged:
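Rabbit brain membranes, cell-free; readout by filter-based scintillation counting 1.5 hours after dosing, loss of signal vs DMSO. Initial duplicate test at 25 uM, then concentration-response with 50 uM top concentration.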

Test [3] deals with human Sirtuin 2 (SIRT2), SIRT2 (gene 22933) (UniProt Q8IXJ6). Nature of the test: NVS_ENZ_hSIRT2: NovaScreen (NVS) Enzymatic Assay for human Sirtuin 2 (SIRT2) (AID 2283217). The procedure, abridged: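 Cell-free recombinant human SIRT2, fluorescent substrate with product separated by electrophoretic mobility shift, 1 hr. Screened in duplicate at 25 uM; hits rerun singly in concentration-response up to 50 uM, relative to DMSO.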

Test [4] deals with human Sirtuin 3 (SIRT3), SIRT3 (gene 23410) (UniProt Q9NTG7). As to the kind of experiment: NVS_ENZ_hSIRT3: NovaScreen (NVS) Enzymatic Assay for human Sirtuin 3 (SIRT3) (AID 2283222). The essentials:
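Cell-free enzyme assay with recombinant protein and fluorescent substrate, product separated by electrophoretic mobility shift; read 1 hour after dosing. Screened in duplicate at 25 uM, then singleton concentration-response up to 50 uM; loss of signal versus DMSO.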

The target of test [5] is human Protein Tyrosine Phosphatase Non-receptor Type 4 (PTPN4), PTPN4 (gene 5775) (UniProt P29074). As to the kind of experiment: NVS_ENZ_hPTPN4: NovaScreen (NVS) Enzymatic Assay for human Protein Tyrosine Phosphatase Non-receptor Type 4 (PTPN4) (AID 2283208). The essentials:
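Cell-free assay of PTPN4 expressed in Sf9 cells, using a fluorescent substrate with product separated by mobility shift; read 1.33 h after dosing. Single-point screen at 25 uM, then concentration-response up to 50 uM. Loss of signal relative to DMSO.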

Test [6] concerns the target human Protein Tyrosine Phosphatase Non-receptor Type 9 (PTPN9), PTPN9 (gene 5780) (UniProt P43378). Nature of the test: NVS_ENZ_hPTPN9: NovaScreen (NVS) Enzymatic Assay for human Protein Tyrosine Phosphatase Non-receptor Type 9 (PTPN9) (AID 2283209). The procedure, abridged: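 Sf9-expressed enzyme in a cell-free assay, fluorescence read 1.33 h after dosing with mobility-shift separation of substrate and product. Tested at 25 uM in duplicate, then up to 50 uM; signal loss versus DMSO.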

Test [7] deals with human Raf-1 Proto-Oncogene, serine/threonine Kinase (RAF1), RAF1 (gene 5894) (UniProt P04049). Nature of the test: NVS_ENZ_hRAF1: NovaScreen (NVS) Enzymatic Assay for human Raf-1 Proto-Oncogene, serine/threonine Kinase (RAF1) (AID 2283216). The procedure, abridged: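 Cell-free recombinant kinase with specific fluorescent substrate, product separated by electrophoretic mobility shift; read 1 h after dosing. Primary screen at 25 uM in duplicate; hits then run in concentration-response up to 50 uM, fitted as loss of signal versus DMSO.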

The target of test [8] is human Sirtuin 1 (SIRT1), SIRT1 (gene 23411) (UniProt Q96EB6). As to the kind of experiment: NVS_ENZ_hSIRT1: NovaScreen (NVS) Enzymatic Assay for human Sirtuin 1 (SIRT1) (AID 2283219). The essentials:
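Cell-free recombinant SIRT1 with a fluorescent substrate; substrate and product separated by electrophoretic mobility shift and read by fluorescence intensity, 1 h after dosing. Primary screen at 25 uM in duplicate; hits re-run in concentration-response up to 50 uM, relative to DMSO.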

Test [9] concerns the target human Tyrosine Protein Kinase Receptor Tie-2 (Tie2), TEK (gene 7010) (UniProt Q02763). As to the kind of experiment: NVS_ENZ_hTie2: NovaScreen (NVS) Enzymatic Assay for human Tyrosine Protein Kinase Receptor Tie-2 (Tie2) (AID 2283225). The procedure, abridged:
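Recombinant human Tie2 kinase activity was read cell-free by fluorescence with electrophoretic mobility shift, 1 hour after dosing. The screen used 25 uM in duplicate, then concentration-response up to 50 uM. Signal loss was scored against DMSO.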

Test [10] concerns the target human Protein Tyrosine Phosphatase Non-receptor Type 6 (PTPN6), PTPN6 (gene 5777) (UniProt P29350). Nature of the test: NVS_ENZ_hPTPN6: NovaScreen (NVS) Enzymatic Assay for human Protein Tyrosine Phosphatase Non-receptor Type 6 (PTPN6) (AID 2283210). The procedure, abridged:
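Cell-free assay with recombinant PTPN6 expressed in SF9 cells, fluorescent substrate, product separated from substrate by electrophoretic mobility shift; read 1.33 hours after dosing. Primary screen in duplicate at 25 uM, actives retested in concentration series; DMSO baseline.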

Test [11] has as its target human Protein Tyrosine Phosphatase Receptor Type B (PTPRB), PTPRB (gene 5787) (UniProt P23467). Nature of the test: NVS_ENZ_hPTPRB: NovaScreen (NVS) Enzymatic Assay for human Protein Tyrosine Phosphatase Receptor Type B (PTPRB) (AID 2283211). The procedure, abridged: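 Recombinant human PTPRB with a fluorescent substrate, product separated by electrophoretic mobility shift; read 1 h after dosing. Primary screen in duplicate at 25 uM; actives then retested in concentration series; loss of signal versus DMSO.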

The target of test [12] is human Protein Tyrosine Phosphatase Receptor Type C (PTPRC), PTPRC (gene 5788) (UniProt P08575). Nature of the test: NVS_ENZ_hPTPRC: NovaScreen (NVS) Enzymatic Assay for human Protein Tyrosine Phosphatase Receptor Type C (PTPRC) (AID 2283212). The essentials: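 Yeast-extracted human PTPRC used in a cell-free colorimetric enzyme activity read-out, 1 h after dosing. Primary screen in duplicate at 25 uM; actives rerun in concentration-response up to 50 uM, DMSO as baseline.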

Test [13] has as its target human Rho Associated Coiled-coil Containing Protein Kinase 1 (ROCK1), ROCK1 (gene 6093) (UniProt Q13464). Nature of the test: NVS_ENZ_hROCK1: NovaScreen (NVS) Enzymatic Assay for human Rho Associated Coiled-coil Containing Protein Kinase 1 (ROCK1) (AID 2283214). The essentials:
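Cell-free recombinant human ROCK1 activity assay; fluorescent substrate and product separated by electrophoretic mobility shift, read 1 h after dosing. Screened in duplicate at 25 uM; loss of signal versus DMSO baseline scored as inhibition.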

In test [14] the target is human Protein Tyrosine Phosphatase Receptor Type M (PTPRM), PTPRM (gene 5797) (UniProt P28827). As to the kind of experiment: NVS_ENZ_hPTPRM: NovaScreen (NVS) Enzymatic Assay for human Protein Tyrosine Phosphatase Receptor Type M (PTPRM) (AID 2283215). The procedure, abridged:
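Cell-free recombinant PTPRM with fluorogenic substrate; product separated from substrate by electrophoretic mobility shift and read by fluorescence, 1.33 h after dosing. Primary screen single concentration (25 uM) in duplicate; actives retested in concentration series; loss of signal versus DMSO.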

Test [15] addresses human Tropomyosin Receptor Kinase A (TRKA), NTRK1 (gene 4914) (UniProt P04629). As to the kind of experiment: NVS_ENZ_hTrkA: NovaScreen (NVS) Enzymatic Assay for human Tropomyosin Receptor Kinase A (TRKA) (AID 2283224). The procedure, abridged: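 Recombinant human TrkA activity read after 1 h by fluorescence with electrophoretic mobility shift separating substrate and product. Primary screen in duplicate at 25 uM; actives were rerun in concentration-response up to 50 uM. Loss of signal versus DMSO.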

In test [16] the target is human Vascular Endothelial Growth Factor Receptor 1 (VEGFR1), FLT1 (gene 2321) (UniProt P17948). Nature of the test: NVS_ENZ_hVEGFR1: NovaScreen (NVS) Enzymatic Assay for human Vascular Endothelial Growth Factor Receptor 1 (VEGFR1) (AID 2283226). The procedure, abridged: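 Cell-free assay of recombinant human VEGFR1 kinase with substrate, measured 1 h after dosing; fluorescence with electrophoretic mobility-shift separation of substrate and product, referenced to DMSO; primary screen at 25 uM in duplicate, actives then run in concentration series.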

Test [17] addresses human Vascular Endothelial Growth Factor Receptor 3 (VEGFR3), FLT4 (gene 2324) (UniProt P35916). As to the kind of experiment: NVS_ENZ_hVEGFR3: NovaScreen (NVS) Enzymatic Assay for human Vascular Endothelial Growth Factor Receptor 3 (VEGFR3) (AID 2283229). The essentials: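 Cell-free recombinant VEGFR3 kinase reaction with fluorescent substrate, read 1 h after dosing by electrophoretic mobility shift separation of substrate and product. Single-concentration duplicate screen at 25 uM, then concentration-response up to 50 uM; loss of activity versus DMSO.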

Test [18] deals with human Vascular Endothelial Growth Factor Receptor 2 (VEGFR2), KDR (gene 3791) (UniProt P35968). Nature of the test: NVS_ENZ_hVEGFR2: NovaScreen (NVS) Enzymatic Assay for human Vascular Endothelial Growth Factor Receptor 2 (VEGFR2) (AID 2283230). The procedure, abridged:
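Cell-free recombinant VEGFR2 kinase, fluorescent substrate with electrophoretic mobility-shift separation; read 1 h after dosing. Screened at 25 uM in duplicate, hits to concentration-response up to 50 uM; loss-of-signal versus DMSO.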

The target in test [19] is sheep Cyclooxygenase-2 (Cox2), PTGS2 (gene 443460) (UniProt P79208). As to the kind of experiment: NVS_ENZ_oCOX2: NovaScreen (NVS) Enzymatic Assay for sheep Cyclooxygenase-2 (Cox2) (AID 2283231). The essentials: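 Compounds were first run at 25 uM in duplicate against tissue-extracted ovine COX-2; those passing a preset inhibition threshold went to singleton concentration-response testing with a 50 uM maximum. Read-out: absorbance at 0.66 hour.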

Sequence of human Protein Tyrosine Phosphatase Receptor Type F (PTPRF), PTPRF (gene 5792) (P10586 whole entry, looked up): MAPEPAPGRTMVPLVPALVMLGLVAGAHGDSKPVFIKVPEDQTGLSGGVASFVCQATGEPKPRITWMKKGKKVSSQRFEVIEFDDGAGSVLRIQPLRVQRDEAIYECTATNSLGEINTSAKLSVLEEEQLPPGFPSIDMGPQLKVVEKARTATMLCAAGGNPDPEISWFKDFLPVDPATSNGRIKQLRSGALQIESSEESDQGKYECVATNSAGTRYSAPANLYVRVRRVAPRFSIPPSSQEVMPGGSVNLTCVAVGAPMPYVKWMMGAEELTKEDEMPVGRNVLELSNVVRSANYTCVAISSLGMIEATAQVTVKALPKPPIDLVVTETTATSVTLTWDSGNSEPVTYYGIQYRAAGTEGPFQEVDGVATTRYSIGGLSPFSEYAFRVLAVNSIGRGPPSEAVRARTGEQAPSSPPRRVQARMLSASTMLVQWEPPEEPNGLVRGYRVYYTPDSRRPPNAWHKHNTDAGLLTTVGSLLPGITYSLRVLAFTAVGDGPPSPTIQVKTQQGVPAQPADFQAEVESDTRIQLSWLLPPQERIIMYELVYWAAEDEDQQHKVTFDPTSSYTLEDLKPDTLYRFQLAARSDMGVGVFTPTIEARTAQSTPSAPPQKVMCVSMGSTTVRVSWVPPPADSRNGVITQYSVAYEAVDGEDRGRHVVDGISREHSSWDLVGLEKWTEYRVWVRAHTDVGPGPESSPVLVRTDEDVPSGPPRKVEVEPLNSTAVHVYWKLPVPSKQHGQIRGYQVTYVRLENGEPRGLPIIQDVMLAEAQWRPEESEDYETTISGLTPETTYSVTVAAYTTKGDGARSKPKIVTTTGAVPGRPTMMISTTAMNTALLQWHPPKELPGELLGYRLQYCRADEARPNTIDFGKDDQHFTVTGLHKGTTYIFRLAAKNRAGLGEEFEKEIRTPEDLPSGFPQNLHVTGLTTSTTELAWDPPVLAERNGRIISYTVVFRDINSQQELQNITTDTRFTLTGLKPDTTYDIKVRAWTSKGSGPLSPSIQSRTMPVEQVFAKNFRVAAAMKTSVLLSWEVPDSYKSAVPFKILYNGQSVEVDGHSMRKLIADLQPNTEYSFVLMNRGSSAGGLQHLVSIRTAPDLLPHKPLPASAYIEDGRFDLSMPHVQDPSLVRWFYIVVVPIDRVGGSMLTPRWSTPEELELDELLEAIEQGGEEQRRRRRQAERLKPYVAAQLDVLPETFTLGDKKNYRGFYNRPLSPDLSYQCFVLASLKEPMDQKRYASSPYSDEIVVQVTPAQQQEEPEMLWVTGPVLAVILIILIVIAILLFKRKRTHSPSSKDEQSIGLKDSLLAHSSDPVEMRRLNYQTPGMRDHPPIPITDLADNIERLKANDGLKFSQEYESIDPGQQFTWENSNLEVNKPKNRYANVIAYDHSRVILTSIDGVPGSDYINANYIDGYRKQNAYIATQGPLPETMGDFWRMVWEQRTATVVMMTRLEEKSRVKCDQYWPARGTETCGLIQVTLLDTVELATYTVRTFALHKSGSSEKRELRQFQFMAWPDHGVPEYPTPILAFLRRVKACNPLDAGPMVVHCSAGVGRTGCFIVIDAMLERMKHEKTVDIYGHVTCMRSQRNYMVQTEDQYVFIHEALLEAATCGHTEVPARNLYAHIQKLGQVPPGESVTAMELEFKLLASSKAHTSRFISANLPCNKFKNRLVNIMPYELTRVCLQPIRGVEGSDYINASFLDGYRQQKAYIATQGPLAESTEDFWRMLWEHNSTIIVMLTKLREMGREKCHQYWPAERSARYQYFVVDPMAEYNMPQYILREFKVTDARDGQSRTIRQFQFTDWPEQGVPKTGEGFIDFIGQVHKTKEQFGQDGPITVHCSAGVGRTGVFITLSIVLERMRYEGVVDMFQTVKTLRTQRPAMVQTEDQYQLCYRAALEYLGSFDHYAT
Sequence of human Vascular Endothelial Growth Factor Receptor 2 (VEGFR2), KDR (gene 3791) (P35968 whole entry, looked up): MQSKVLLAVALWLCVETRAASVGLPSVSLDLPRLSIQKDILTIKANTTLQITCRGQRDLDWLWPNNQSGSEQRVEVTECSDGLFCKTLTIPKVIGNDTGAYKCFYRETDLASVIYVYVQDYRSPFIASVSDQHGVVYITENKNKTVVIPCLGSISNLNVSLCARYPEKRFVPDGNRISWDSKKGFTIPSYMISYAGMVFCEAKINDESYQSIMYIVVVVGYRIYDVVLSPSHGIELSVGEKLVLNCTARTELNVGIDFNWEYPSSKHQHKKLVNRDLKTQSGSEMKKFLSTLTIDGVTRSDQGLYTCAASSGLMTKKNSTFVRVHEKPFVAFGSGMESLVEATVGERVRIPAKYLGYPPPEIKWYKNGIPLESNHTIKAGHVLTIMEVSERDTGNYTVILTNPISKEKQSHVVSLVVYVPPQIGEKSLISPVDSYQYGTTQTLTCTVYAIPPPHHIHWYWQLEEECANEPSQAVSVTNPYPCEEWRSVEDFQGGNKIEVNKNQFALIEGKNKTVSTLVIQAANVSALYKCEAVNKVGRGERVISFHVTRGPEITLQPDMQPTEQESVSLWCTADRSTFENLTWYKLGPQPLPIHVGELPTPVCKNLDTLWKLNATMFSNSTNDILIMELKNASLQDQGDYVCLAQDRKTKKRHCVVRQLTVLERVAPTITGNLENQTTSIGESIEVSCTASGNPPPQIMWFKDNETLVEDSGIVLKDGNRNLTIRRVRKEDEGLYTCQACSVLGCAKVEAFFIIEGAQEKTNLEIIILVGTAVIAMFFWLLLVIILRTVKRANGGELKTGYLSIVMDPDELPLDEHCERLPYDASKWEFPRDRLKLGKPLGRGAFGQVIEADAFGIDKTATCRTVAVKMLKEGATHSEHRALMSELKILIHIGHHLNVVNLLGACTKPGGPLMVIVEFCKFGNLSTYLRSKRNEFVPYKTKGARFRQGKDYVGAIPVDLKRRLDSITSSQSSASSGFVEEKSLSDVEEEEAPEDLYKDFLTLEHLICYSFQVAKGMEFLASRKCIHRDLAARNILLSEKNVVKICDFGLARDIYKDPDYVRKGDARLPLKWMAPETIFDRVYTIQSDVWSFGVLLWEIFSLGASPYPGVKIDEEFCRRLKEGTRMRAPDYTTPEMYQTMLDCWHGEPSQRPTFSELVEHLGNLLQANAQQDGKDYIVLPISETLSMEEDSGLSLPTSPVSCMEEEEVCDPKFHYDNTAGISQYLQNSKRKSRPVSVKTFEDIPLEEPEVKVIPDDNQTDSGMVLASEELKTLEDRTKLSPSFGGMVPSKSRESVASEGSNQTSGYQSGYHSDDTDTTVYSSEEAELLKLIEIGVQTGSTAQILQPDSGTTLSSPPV
Sequence of human Vascular Endothelial Growth Factor Receptor 3 (VEGFR3), FLT4 (gene 2324) (P35916 whole entry, looked up): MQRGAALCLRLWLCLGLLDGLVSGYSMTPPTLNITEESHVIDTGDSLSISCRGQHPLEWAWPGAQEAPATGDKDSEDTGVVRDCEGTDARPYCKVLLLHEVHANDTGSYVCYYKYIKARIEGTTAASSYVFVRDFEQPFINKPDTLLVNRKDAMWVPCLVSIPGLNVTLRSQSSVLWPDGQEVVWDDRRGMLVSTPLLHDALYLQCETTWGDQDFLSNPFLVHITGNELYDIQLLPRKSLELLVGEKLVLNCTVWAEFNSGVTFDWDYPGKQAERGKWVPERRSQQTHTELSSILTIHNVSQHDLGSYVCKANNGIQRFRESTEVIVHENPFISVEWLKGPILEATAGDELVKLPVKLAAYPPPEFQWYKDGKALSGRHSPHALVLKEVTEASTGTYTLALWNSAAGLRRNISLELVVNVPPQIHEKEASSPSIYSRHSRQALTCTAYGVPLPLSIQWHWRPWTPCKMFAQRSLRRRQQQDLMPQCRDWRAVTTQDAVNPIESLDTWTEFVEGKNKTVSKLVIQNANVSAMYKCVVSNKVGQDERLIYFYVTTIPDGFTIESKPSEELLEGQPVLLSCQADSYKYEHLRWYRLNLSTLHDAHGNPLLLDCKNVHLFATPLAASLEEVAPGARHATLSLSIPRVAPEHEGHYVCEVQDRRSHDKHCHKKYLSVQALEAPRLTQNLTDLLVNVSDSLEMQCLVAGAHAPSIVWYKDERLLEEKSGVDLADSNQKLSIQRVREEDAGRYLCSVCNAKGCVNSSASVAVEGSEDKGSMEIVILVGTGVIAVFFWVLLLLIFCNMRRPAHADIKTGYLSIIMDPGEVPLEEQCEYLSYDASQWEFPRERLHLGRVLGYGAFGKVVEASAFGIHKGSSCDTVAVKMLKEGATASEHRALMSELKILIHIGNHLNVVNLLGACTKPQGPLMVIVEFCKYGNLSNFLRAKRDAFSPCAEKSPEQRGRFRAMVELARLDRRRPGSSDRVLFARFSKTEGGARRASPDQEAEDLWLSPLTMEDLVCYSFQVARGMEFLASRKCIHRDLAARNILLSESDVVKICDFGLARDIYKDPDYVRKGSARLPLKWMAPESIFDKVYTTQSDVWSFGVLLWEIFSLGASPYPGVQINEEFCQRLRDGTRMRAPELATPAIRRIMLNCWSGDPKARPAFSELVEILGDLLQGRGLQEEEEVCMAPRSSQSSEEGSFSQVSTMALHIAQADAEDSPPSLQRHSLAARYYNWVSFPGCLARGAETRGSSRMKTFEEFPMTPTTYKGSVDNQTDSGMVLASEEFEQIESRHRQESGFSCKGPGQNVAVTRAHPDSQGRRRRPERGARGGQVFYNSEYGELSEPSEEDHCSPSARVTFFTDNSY
Sequence of rabbit Imidazoline 2 Central (I2C), CKB (gene 100009085) (P00567 whole entry, looked up): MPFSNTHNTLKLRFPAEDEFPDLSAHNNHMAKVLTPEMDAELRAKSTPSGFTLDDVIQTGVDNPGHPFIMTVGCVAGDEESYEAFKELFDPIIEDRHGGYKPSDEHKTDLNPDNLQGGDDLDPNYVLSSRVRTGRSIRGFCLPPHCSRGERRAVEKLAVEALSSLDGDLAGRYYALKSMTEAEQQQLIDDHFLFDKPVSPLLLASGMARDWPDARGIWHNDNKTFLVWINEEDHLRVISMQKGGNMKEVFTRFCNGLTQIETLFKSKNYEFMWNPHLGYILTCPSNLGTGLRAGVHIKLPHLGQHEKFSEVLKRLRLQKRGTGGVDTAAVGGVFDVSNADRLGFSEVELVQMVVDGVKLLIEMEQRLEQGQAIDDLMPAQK

For `O=[N+]([O-])c1c(Cl)c(Cl)c(Cl)c(Cl)c1Cl`, the molecule was classed as inactive in test [1] and in [2].
Consider `O=[N+]([O-])/N=C1\NCCN1Cc1ccc(Cl)nc1`, for which the AC50 in [2] is 11.4 µM (active).
On to `CCCN(CCOc1c(Cl)cc(Cl)cc1Cl)C(=O)n1ccnc1`, for which the concentration at half-maximal activity (AC50) in test [3] is 10.8 µM (active). In addition, the molecule was classed as inactive in test [4] and in [2].
In the case of `COC(=O)c1ccccc1S(=O)(=O)NC(=O)N(C)c1nc(C)nc(OC)n1`, the outcome in test [5] and in [6] was inactive.
Turning to `CCOc1nc(NC)nc(NC(=O)NS(=O)(=O)c2ccccc2C(=O)OC)n1`, the call in [7] was inactive.
For `O=C1c2ccccc2C(=O)N1SC(Cl)(Cl)Cl`, the outcome in test [5] was inactive.
As for `ClC1C(Cl)C(Cl)C(Cl)C(Cl)C1Cl` (centres undefined), in test [8], the molecule was called inactive.
For `CC(C)OC(=O)Nc1cccc(Cl)c1`, the outcome in [9] was inactive.
As to `O=S(=O)(O)C(F)(F)C(F)(F)C(F)(F)C(F)(F)C(F)(F)C(F)(F)C(F)(F)C(F)(F)F`, the AC50 in [10] was 34.8 µM (active); in test [11], 18.7 µM (active) and 37.6 µM (active); in test [12] it was 17.1 µM (active) and 15.2 µM (active); in test [1] it was 14.8 µM (active) and 13.1 µM (active); in test [13], 39 µM (active); in test [14] it was 23.6 µM (active) and 43 µM (active). Also, the AC50 is 33.2 µM (active) and 24.5 µM (active) in test [7]; 6.66 µM (active) in [3]; 36.5 µM (active) and 28.4 µM (active) in [15]; 8.09 µM (active) and 6.38 µM (active) and 5.3 µM (active) in [9]; 11.9 µM (active) and 11.4 µM (active) and 8.57 µM (active) in test [16]; 7.45 µM (active) and 9.17 µM (active) in [17]. For the same molecule, the AC50 was 27.2 µM (active) and 43.1 µM (active) in [18]; 9.06 µM (active) in test [19]. The molecule was called inactive in test [12].
Take `Oc1cc(Cl)ccc1Oc1ccc(Cl)cc1Cl`: the molecule was called inactive in [11], in test [9], in [17] and in test [18]. The AC50 in test [19] was 18.6 µM (active).
Take `CN1CSC(=S)N(C)C1`: the molecule was classed as inactive in test [5] and in test [6]. Also, the results for the AC50 in test [1] and in [14] were 10.1 µM (active) and 25 µM (active), respectively.
With `COC(=O)c1ccccc1S(=O)(=O)NC(=O)Nc1nc(C)nc(OC)n1`, the outcome in test [11] was inactive.
For `OCCOc1ccccc1`, in test [9], the result was inactive.
`CC[C@H](C)[C@H]1O[C@]2(C=C[C@@H]1C)C[C@@H]1C[C@@H](C/C=C(\C)[C@@H](O[C@H]3C[C@H](OC)[C@@H](O[C@H]4C[C@H](OC)[C@@H](O)[C@H](C)O4)[C@H](C)O3)[C@@H](C)/C=C/C=C3\CO[C@@H]4[C@H](O)C(C)=C[C@@H](C(=O)O1)[C@]34O)O2` (tested in a mixture with another compound): the half-maximal activity concentration (AC50) in test [14] is 45.3 µM (active); in test [8], 17.2 µM (active); in [4], 5.19 µM (active); in test [9], 36.1 µM (active); in test [19] it was 8.68 µM (active). In [18], the molecule was classed as inactive.
